The text below walks through data of paper PMC12136788.

Changes are numbered by the printed parent chain. Whole data set: some 24,000 sequences, median “enrichment r” near 0.99, cut for the highest 2% near 3.7. For the sample, the highest values were picked, then their nearest neighbours and some sequences at random.

B1: chr7:141450121:141450122:+_ENSG00000106028_ENST00000265304|hu_mus|hu_hu_hu_mus_True|68_68 (ssRNA)
RNA: GGGAGUUCUACAGUCCGACGAUCUCAUCCGUUCUAUGCCUUUUCUUUUGUCUGGUCACUCAGAAAUAUAAUAUUAUCAGCUAUGAUUGUUGUUGCUUGCCGCCUCACAUUGUUUUUAUCCAUGUACUCGCCAUAGUCCACUUUCAACAGAGGAUUGAGCAUCA
B2: chr11:80063784:80063785:+_ENSMUSG00000017686_ENSMUST00000092857|mus_mus|FALSE|FALSE (ssRNA)
RNA: GGGAGUUCUACAGUCCGACGAUCCAUUAGGUUUCUUCCAAGGAGAGACUGAAGAACUCCAGUUUUCCCACAGCCUUUCACUCCAAUUACAUUACACCUGAACACAUUUCUCUGAGUCUGUUUUUUCUGCAGGUCAAUCUUUUUCAACAGAGGAUUGAGCAUCA
B3: chr9:95013113:95013114:-_ENSG00000196305_ENST00000443024|hu_hu|hu_hu_hu_mus_False|58_58 (ssRNA)
RNA: GGGAGUUCUACAGUCCGACGAUCCUCAGUCAGAAAGGGCGUGUAAGGGGCCAUCAGUCUGCACAGAGAAAGCAGGACACUAAACAAUGUCUCCAGAGCCAUGACACAGUCUUCCACCCCACUCUCACCCUUUAACCUCCUCCUCAACAGAGGAUUGAGCAUCA
B4: 76184225_76186117_1027_CDS_ENSG00000119685_ENST00000298832|human|control|control (ssRNA)
RNA: GGGAGUUCUACAGUCCGACGAUCCCAUUUGUUUCCAUAAUCCUCCACUUCUGGAUCGUCACAACUGACGUAAUCUCCACUUUUCUUGUUGACACUGUAGUUUGUCAGAUGCAUGAACUGGUUCCGAAUGUUCUUGGCUCCUUGCAACAGAGGAUUGAGCAUCA
B5: chr11:31958201:31958202:+_ENSMUSG00000020297_ENSMUST00000020537|mus_mus|FALSE|FALSE (ssRNA)
RNA: GGGAGUUCUACAGUCCGACGAUCCCAUGAGUUUGUGCAAAUCUUGCAAGCUCACCAUUGAGUGGUACUCUGUGCAUUCCUAGUUGAGAAAUGCCAACAUCACCUUCCUCUCCAAAUCAGCCUUGCCUGCCAUCGCUGUGCUUCCAACAGAGGAUUGAGCAUCA
B6: 32462045_32462714_1507_3pUTR_ENSMUSG00000027668_ENSMUST00000091257|mouse|control|control (ssRNA)
RNA: GGGAGUUCUACAGUCCGACGAUCACUCUUAUACACUUUCAGUACACUGGGGGUAGGAUGAAACUCAGAACAAAACUCAUCAACCAAAACAGAUAGUCGACAAAUUUCAUCUGUCAUUGCACAAGAAACCUUGUUUGCCACCUCCAACAGAGGAUUGAGCAUCA
B7: 7395510_7396407_2237_ncRNA_ENSMUSG00000031153_ENSMUST00000132456|mouse|control|control (ssRNA)
RNA: GGGAGUUCUACAGUCCGACGAUCAUGUUCUGCAGCUUCUUGUUCAUUUCUCGAAGGUUCUCAUCGCCUGGCUUCACUAGGUCUCUCAGGACACUGCCCAGCCCACUUCGGUCUGUGUGGCCUGCUGCCACAGACACAUCAAUCCAACAGAGGAUUGAGCAUCA
B8: chr9:14812383:14812384:-_ENSMUSG00000031934_ENSMUST00000164273|mus_mus|mus_mus_mus_hu_True|28_28 (ssRNA)
RNA: GGGAGUUCUACAGUCCGACGAUCAUAGCCCAGGUAGAUACACGCUAACAGUAUAAUGAUGAGUGUCAGCAGGCGGCAGCUAAUGUACUUGAUGAUUAAAUUAUUAGAGUUCUUUUUUGUCUUCAAGUACUGCUCCACAAUUGGCAACAGAGGAUUGAGCAUCA
B9: chr5:144471560:144471561:-_ENSMUSG00000051306_ENSMUST00000053287|mus_hu|FALSE|FALSE (ssRNA)
RNA: GGGAGUUCUACAGUCCGACGAUCGAGACUCCAGUAUCAGUGAAGACAAGAGACGCUGUAUCAAAAAGUGUUGUGUAAUAGAAACAUACUGUCGGCUUUACAAAUCAUGUCUGGGUUAUACAUUCAUAAUGUAAAUACUCAUCACAACAGAGGAUUGAGCAUCA
B10: chr11:54532911:54532912:-_ENSMUSG00000052298_ENSMUST00000064104|mus_hu|FALSE|FALSE (ssRNA)
RNA: GGGAGUUCUACAGUCCGACGAUCGGGUCGGCAGUGAAAAGAAAAAUGUUUAAAAUAGAAAAAAAAAACUGCAAAAUGGUGUUAGCAUUCACAAAAAAGAUCAUGCGAAGAUCAGAUCCAUACUGAUUAAACAUUGAAAAUUCACAACAGAGGAUUGAGCAUCA
B11: chr13:51246309:51246310:+_ENSMUSG00000021395_ENSMUST00000095797|mus_hu|FALSE|FALSE (ssRNA)
RNA: GGGAGUUCUACAGUCCGACGAUCCCCACAGUGAAGCACGAGGGACAGAGCGACUGCAGCUGUGGACAGAAAACUGAGGUACUGUGUUUACAUGGUGAGUGGUCGUUACCAUCCAACAGCACAAGGCACAAAAAAUGGGCAUCACAACAGAGGAUUGAGCAUCA
B12: chr7:140404665:140404666:+_ENSG00000090266_ENST00000247866|hu_hu|hu_hu_hu_mus_False|18_38 (ssRNA)
RNA: GGGAGUUCUACAGUCCGACGAUCUGCUCCUACUCGUCCAGAGAGUUUACAGUGUCAGUCCUCGUCAUCAGGAGGGAUUCCCAGUUCUUCAUCUGUCCACUGGGAAGGAUCUGGAUACGGAAAGUGACCCAGCACAGCAUCCGACAACAGAGGAUUGAGCAUCA
B13: chr6:89793807:89793808:+_ENSG00000146278_ENST00000336032|hu_mus|FALSE|FALSE (ssRNA)
RNA: GGGAGUUCUACAGUCCGACGAUCACUUCCCAUCCAGUGACUCGGAGGCUUUGGGAGGACACUAGGGGAAGGUGGGUCACUGAACUUUGCUCCGGCGUAAUUUUCCUUUUGGCUCACUUCUGUUAGAAAUGCUGAUUUCUUCAACAACAGAGGAUUGAGCAUCA
B14: chr9:104153060:104153061:-_ENSG00000136897_ENST00000374865|hu_mus|FALSE|FALSE (ssRNA)
RNA: GGGAGUUCUACAGUCCGACGAUCAUGAGAUUCCAAGCGACUCUGGAGAUCACUGGGCGGUGUGUAUGCUCGGCUUCGUAAGGGUGGACACACCAAAACAGGUUCUUUUUUCACUUCUUCCACUGUCUCUGCCACAACUGGCUCCAACAGAGGAUUGAGCAUCA
B15: chr19:37005844:37005845:-_ENSG00000254004_ENST00000523638|hu_mus|FALSE|FALSE (ssRNA)
RNA: GGGAGUUCUACAGUCCGACGAUCGGGAGUUUUCUUAGAUUCACUGGGUCUCUCUUCGGUAUGUUGUUUCUGAUGAGAAAGGAAGUUUCCUCUCUGGCUGAAGGCCUUCCCACAUUCCCCACACUUGUAGGACUCCCUCCUUGGCAACAGAGGAUUGAGCAUCA
B16: 118238769_118243032_844_CDS_ENSMUSG00000005102_ENSMUST00000005233|mouse|control|control (ssRNA)
RNA: GGGAGUUCUACAGUCCGACGAUCAGAGAAAUGGAGGAUGUCACACGAGCCAGGAGAGGGUUCACCACUACACACAGAAUACUGACGUUCUCGCCUGGACCUUCCUGAGGAGUAUGUCCGGGCUUUACCAUUUCCUACAAAGUCCAACAGAGGAUUGAGCAUCA
B17: chr16:11966626:11966627:-_ENSG00000103342_ENST00000563468|hu_hu|FALSE|FALSE (ssRNA)
RNA: GGGAGUUCUACAGUCCGACGAUCUUGUAACAUGUGCACACACACUCGCACACUCAGAAUGAUCUGCCUGGGGGAAAAAUACUAAAUAUGCCUAAGGGGAAAAUGAAAAAUAAAAAAAUUCCUGUAGGUUUUCAUUAUUGUAGGCAACAGAGGAUUGAGCAUCA
B18: chr12:72179577:72179578:+_ENSG00000080371_ENST00000261263|hu_mus|motif|central (ssRNA)
RNA: GGGAGUUCUACAGUCCGACGAUCGUUUAGCACUUAAGGUCUCUGCAGUGUUAUAAACGUAAUUGAAAAUACUGUUAAUUCGGUAACUCCAUUGGUAAAAUGAUGUGACUUGGAAUAUGGCAGUCUUCAUGUUGAGGGCAAUGACAACAGAGGAUUGAGCAUCA
B19: chr16:94690093:94690094:+_ENSMUSG00000040785_ENSMUST00000117648|mus_hu|mus_mus_mus_hu_True|18_68 (ssRNA)
RNA: GGGAGUUCUACAGUCCGACGAUCGGGCUGGGAUGACGGACACACAGCCUCGAUUCCAGGGGGAAAAAAAAAUAGCCGAUACUAAUUAAAAAGUGUUAAUGAUUUUUGAAAAUCAGAUGUAGAUUAAAAAAGAUGAAAAGCAAACAACAGAGGAUUGAGCAUCA
B20: chr4:25749455:25749456:-_ENSG00000091490_ENST00000264868|hu_hu|hu_hu_hu_mus_False|8_68 (ssRNA)
RNA: GGGAGUUCUACAGUCCGACGAUCGCACUAUGACCUCUAGAAAAAUCCACAGGGGGAAAAAAUGUAAACCAAUUUACAAUGUUAUCGCCUUCCCUGUGUGUGGAGUGUUUGUCUCAAGGCUCCUUCUUGCCUUAUAAUUUGGGACAACAGAGGAUUGAGCAUCA
B21: chr1:150192712:150192713:-_ENSG00000143401_ENST00000314136|hu_hu|FALSE|FALSE (ssRNA)
RNA: GGGAGUUCUACAGUCCGACGAUCGCACCAUACUACACCUGUGUAAAAGUGAUCAUGUUUUAAUUAUGGGCUAAAAAUGACUAAUACAGUAAGCUUGAAUUUAAAAAAUUAAGUCUAAAUAAAUUGCUAGGGAAUUCCACAAUGCAACAGAGGAUUGAGCAUCA
B22: chr1:150192712:150192713:-_ENSG00000143401_ENST00000314136|hu_hu|motif|central (ssRNA)
RNA: B21 RNA with U81G, A82G

This test has as its target T1, UNK ZnF1-3 (human, UniProt Q9C0B0 31-174).
T1 sequence: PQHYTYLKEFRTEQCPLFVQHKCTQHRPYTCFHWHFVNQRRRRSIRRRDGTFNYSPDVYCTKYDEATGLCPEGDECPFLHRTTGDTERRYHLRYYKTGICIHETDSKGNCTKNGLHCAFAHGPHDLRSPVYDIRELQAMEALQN
Nature of the test: nsRBNS (natural sequence RNA bind-n-seq); RBNS binding buffer (assumed for nsRBNS): 25 mM Tris pH 7.5, 150 mM KCl, 3 mM MgCl2, 0.01% Triton X-100, 500 ug/ml BSA, 20 U/ml SUPERase-In, 4 C; UNK is unkempt and MSI1 is Musashi-1; names of the RNAs are library labels; protein concentration not given here; high values mean tight binding.
On to B1, for which the binding signal stood at 0.465 enrichment R. For the molecule B2, the binding signal was 0.484 enrichment R. As to B3, the binding signal was 1.48 enrichment R. B4: the binding signal was 0.4 enrichment R.

Molecule B5 displayed a binding signal of 0.67 enrichment R.

The molecule B6 gave a binding signal of 1.52 enrichment R. Molecule B7 gave a binding signal of 0.526 enrichment R. Under B8 stands 1.74 enrichment R. The value for B9 was 1.01 enrichment R; that for B10 was 4.5 enrichment R.

The molecule B11 yielded a binding signal of 1.39 enrichment R. For the molecule B12, the binding signal worked out at 1.45 enrichment R. Under B13 stands 0.744 enrichment R; under B14, 0.821 enrichment R. Under B15 stands 0.845 enrichment R; under B16, 1.63 enrichment R; under B17, 3.28 enrichment R. B18 displayed a binding signal of 0.946 enrichment R.

In the case of B19, the binding signal worked out at 3.66 enrichment R. Under B20 stands 0.719 enrichment R.

The molecule B21 registered a binding signal of 5.25 enrichment R. For B22, the binding signal came to 5.11 enrichment R.
